APP 5UTR inh: APP translation inhibition; SH-SY5Y APP 5'UTR-luciferase reporter, luminescence; inhibition, % at 2 µM; actives 0.82% (n = 190,000); AID 1285;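 active = inhibition above a set limit, derived from the sample mean plus 3 SD, cut at about 45% in these data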
Ba/F3 V617F tox: reduce viability of Ba/F3 cells dependent on JAK2V617F | Ba/F3 EpoR-JAK2V617F viability, ATP luminescence | inhibition, % at 5.6 µM | actives 1.1% (n = 220,000) | AID 1446;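 active = inhibition above the campaign mean plus 3 SD over all tested compounds, cut at about 24% in these data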;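 also: cytokine-independent growth of Ba/F3 cells driven by EpoR plus mutant JAK2; 0% = DMSO-treated cells and 100% = JAK inhibitor I control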
KLF5 inh: inhibitors of KLF5 expression; inhibition, % at 5 µM; AID 1700; actives 0.23% (n = 290,000); DLD-1 KLF5 promoter-luciferase reporter, luminescence;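 active = inhibition above a per-plate limit of that plate's mean compound inhibition plus 3 SD, cut at about 60% in these data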;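 also: 0% = DMSO wells and 100% = LY294002 at 200 µM; higher means less KLF5 promoter-driven luciferase light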
BaF3 tox: counter-screen for JAK2V617F inhibitors: parental Ba/F3 viability inhibitors | CellTiter-Glo ATP luminescence | inhibition, % at 5.6 µM | actives 1.1% (n = 220,000) | AID 1486;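 active = inhibition above a per-campaign cutoff, the mean inhibition of all tested compounds plus 3 SD, cut at about 27% in these data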;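 also: 0% = DMSO wells and 100% = JAK Inhibitor I control wells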
aSyn 5UTR inh: MLPCN primary screen, SNCA 5' untranslated region; alpha-synuclein 5'UTR reporter, inhibitor activity; inhibition, % (tested at 7.5 µM); actives 0.82% (n = 300,000); AID 1813; in the data active = inhibition above about 60%;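 also: H4 neuroglioblastoma cells stably carrying SNCA 5'UTR luciferase fusion; 0% = DMSO wells and 100% = positive control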
IEC-6 cytotox: counter-screen for KLF5 inhibitors: cytotoxicity in IEC-6 cells; actives 0.78% (n = 290,000); IEC-6 cytotoxicity, luminescence viability; inhibition, % at 5 µM; AID 1825; in the data active = inhibition above about 22%;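 also: 0% = plate median of test compound wells and 100% = cytotoxic reference compound wells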
* marks the source's active call; other numbers are inactive results; nt = no result shown. A selection: hits, their analogues and other compounds. The true share with any hit is near 2.2%.

SMILES	APP 5UTR inh	Ba/F3 V617F tox	KLF5 inh	BaF3 tox	aSyn 5UTR inh	IEC-6 cytotox
COC(=O)c1c(SCC(=O)Nc2ccc(C)c(C)c2)nc(=O)[nH]c1C	nt	2	4	-3	5	0
COc1cc2c(cc1O)CC[C@@H]1[C@@H]2CC[C@]2(C)[C@@H](O)CC[C@@H]12	93*	76*	57	78*	75*	74*
O=C1C2CCCN2C(c2ccccc2)N1c1ccc(F)cc1 (stereo unspecified)	-8	-3	1	4	-3	0
O=C1C(=O)N(c2nccs2)C(c2ccccc2F)/C1=C(\O)c1ccc2c(c1)OCCO2 (stereo unspecified)	nt	nt	38	nt	21	1
Cc1nc(-c2cc(-c3nc(-c4ccc(C(F)(F)F)cc4)no3)no2)cs1	nt	-1	-4	61*	-6	1
O=C(COC(=O)c1ccc(NC(=O)C2CC=CCC2C(=O)O)cc1)c1ccccc1 (stereo unspecified)	nt	nt	8	nt	-14	-1
O=C(O)C1CCCN1S(=O)(=O)c1cccc2nsnc12 (stereo unspecified)	24	-1	-2	1	4	8
COc1cccc(-c2cc(=O)c3cc(NC(=O)c4ccc(Cl)cc4)ccc3[nH]2)c1	78*	1	-10	10	-68	4
Oc1c(CN2CCCCC2)cc(COCc2ccccc2)c2cccnc12	85*	89*	48	99*	92*	2
Cc1[nH]c2ccccc2c1-c1csc(NC(=O)CSCCO)n1	6	-1	-23	3	-43	6
CCOC(=O)CCS(=O)(=O)c1nc(-c2ccccc2)cc(C(F)(F)F)n1	30	39*	-13	7	-129	8
O=C(CCN1C(=O)c2ccccc2S1(=O)=O)Nc1ccccc1	-7	48*	-11	62*	-18	-2
O=C(/C=C/c1ccco1)N(c1ccccn1)c1ccccn1	-8	-3	-38	1	-21	-3
Cc1noc(C)c1C1(O)CCCCCCCCCCC1	-10	36*	-11	55*	1	1
Cc1cc(=O)[nH]c(N=N/C(=N/Nc2ccccc2C)c2ccccc2)n1	4	1	-28	2	82*	2
Cc1[nH]c2ccccc2c1C1(O)C(=O)N(Cc2ccc3c(c2)OCO3)c2ccccc21 (stereo unspecified)	-15	78*	-25	85*	-16	20
N/C(=N\OC(=O)c1cccc(Br)c1)c1ccccn1	nt	nt	-74	nt	72*	11
CCCOc1ccc(/C=C/C(=O)Nc2ccc([N+](=O)[O-])cc2)cc1	-9	0	4	10	68*	4
CC(=O)Nc1ccc(S(=O)(=O)N2c3ccccc3C(C)=CC2(C)C)cc1	89*	64*	93*	64*	121*	88*
CC(=O)c1sc(Nc2nc(C)cc(C)n2)nc1C	83*	-2	-13	2	-28	4
C=CCCC(=O)Nc1nc(C)c(-c2csc(Nc3cc(OC)ccc3OC)n2)s1	53*	34*	29	59*	55	19
COc1ccc(NC(=O)c2ccccn2)cc1	-80	9	4	10	75*	3
Cc1cc(C)cc(NC(=S)NCCN(C2CCCCC2)C2CCCC2)c1	-26	7	-6	72*	-10	10
CCCN1CCC(NC(=O)Nc2cc(Cl)ccc2OC)CC1	0	1	3	90*	1	5
Cc1ccc(C)c(S(=O)(=O)N2C(=S)NC(=O)C2CC(C)C)c1 (stereo unspecified)	77*	-2	-26	3	5	1
SMILES	APP 5UTR inh	Ba/F3 V617F tox	KLF5 inh	BaF3 tox	aSyn 5UTR inh	IEC-6 cytotox
COC(=O)c1sc2ccccc2c1NC(=O)c1ccc(S(=O)(=O)N2CC(C)CC(C)C2)cc1 (stereo unspecified)	5	-2	2	1	18	9
CC(=O)c1c(C)oc2ccc(N(C(C)=O)S(=O)(=O)c3ccc(F)cc3C)cc12	nt	nt	-10	nt	6	3
COc1ccc(/C=N\N=C2/SC(CC(=O)O)C(=O)N2c2ccc(O)cc2)cc1OC (stereo unspecified)	-5	-2	-16	4	15	-10
Nc1nc(Cl)cc(N2CCC(c3cc(-c4ccc(Cl)cc4)n[nH]3)CC2)n1	28	47*	14	45*	43	20
CC1(C)C(=O)Nc2ccccc2N1C(=O)Cn1ncc(Cl)c(Cl)c1=O	nt	9	1	31*	-167	4
Oc1ccccc1-c1csc(-c2ccccc2)n1	-116	-1	-13	3	-122	8
CC1CC2(CCCC2)Nc2ccc(F)cc21 (stereo unspecified)	nt	nt	2	nt	-1	-9
